Data on 55 molecules can be found in ChEMBL document CHEMBL4513216, “Probing the Open Global Health Chemical Diversity Library for Multistage-Active Starting Points for Next-Generation Antimalarials” (ACS Infect Dis, 2020).

The campaign covered roughly 69,000 compounds. About 8,600 (12%) showed an effect of 50% or more. The entries come from a sample that favours strong results as a whole.

This assay relates to Plasmodium berghei. Nature of the assay: Screen against P. berghei liver stage (PbLuc), transformed with Luciferase, at 10uM. In kind it is functional, HepG2. Conditions: tested at 10 uM.
On to `CN(C)c1ncc2c(n1)C1(CCN(Cc3ccccc3F)C1)COC2` (stereo not given), for which the INHIBITION was 23.6%.

Turning to `COc1ccc(CN2CCN(C(C)=O)CC3(CC(=O)N(C)C3)C2)cc1` (stereo not given), the INHIBITION is -7.6%. Under `Cc1cc(CN2CCN(C(=O)NCc3ccco3)CC2)no1` stands 31.2%; under `O=C(NCc1ccco1)N1CCOC(c2ccccc2Cl)C1` (stereo not given), 8.12%. To `O=C(NC1CCCCC1)N1CCC(n2cc3[nH]cccc-3c2=O)CC1` belongs 36.5%. Under `CCNC(=O)N1CCC(n2ccc(C(F)(F)F)n2)CC1` stands 40.6%; under `COC1CCCOC12CCN(C(=O)NCc1ccco1)CC2` (stereo not given), 4.52%; under `O=C(NCc1ccco1)N1CCC(n2cc(-c3ccccn3)nn2)CC1`, 65.6%. With `O=C(NCc1ccon1)N1CCC(n2ccc(C(F)(F)F)n2)CC1`, the INHIBITION turned out to be 1.2%. `O=C(c1ccco1)N1CCC(n2cc(-c3ccsc3)nn2)CC1`: the INHIBITION is on record as 31.2%. To `O=C(NCc1ccco1)N1CCC(n2ccc(C(F)(F)F)n2)CC1` belongs 57.7%.

Regarding `O=C(NC1CCCCC1)N1CCC(n2cc(-c3ccccn3)nn2)CC1`, the INHIBITION is given as 83.5%. Under `CNCc1cn(C2CCN(C(=O)NCc3ccco3)CC2)nn1` stands 71.2%.

Consider `O=C(c1ncc[nH]1)N1CCC(n2cc(-c3ccccn3)nn2)CC1`, for which the INHIBITION was determined as 6.88%. To `COCC(=O)Nc1ccc(Oc2ccsc2C(=O)O)cc1` belongs 49.1%; to `COC1(CNC(=O)NCCc2ccccc2)CCSC1` (stereo not given), 8.31%; to `O=C(c1cccc(C(F)(F)F)c1)N1CC(=O)N(C2CCC2)CC(O)C1` (stereo not given), 21.5%. Under `O=C1Nc2ccccc2CNC12CCN(CC1CCCC1)CC2` stands 30%; under `CCOCCOC(C)C(=O)Nc1ccc2ccn(CC(=O)NC)c2c1` (stereo not given), 13.9%; under `Cc1ccc(C(=O)NCc2ccc(N3CCCC(C(N)=O)C3)cc2)o1` (stereo not given), 29.7%.

As for `O=C(CCc1nc2ccccc2[nH]1)NC1CCOC2(CCOCC2)C1` (stereo not given), the INHIBITION worked out at 47.6%. To `Cc1cccc(OCC(O)CN2CCC(Cn3cccn3)CC2)c1` (stereo not given) belongs 47.1%; to `CN1[C@H](CN2CCCC2)C[C@@H]2CN(C(=O)Cc3ccsc3)CC[C@@H]21`, -8.51%; to `CCC(=O)NCC(=O)NCC1CCN(c2cc(Cl)ccc2C)C1` (stereo not given), 23.73%.

With `CCCc1nc(C(C)(C)NC(=O)C2CC(=O)N(CC(C)C)C2)no1` (stereo not given), the INHIBITION is -5.25%. For the molecule `Cc1ccc(N2CCCc3sc(C(=O)NCC4CCCO4)nc32)nn1` (stereo not given), the INHIBITION is listed as 15.4%. To `CCCOCC(=O)N1CCc2nc(NC)nc(C(=O)N3CCCC3)c2C1` belongs -5.08%.

Take `c1ccc2c(Cc3nnc([C@H]4CCN(C5CCC5)C4)o3)c[nH]c2c1`: the INHIBITION was -4.88%.

As to `Fc1cccc(F)c1Cn1c(C2CCNCC2)cc2cccnc21`, the INHIBITION turned out to be 54.9%. Under `O=C(CCc1ccc(Cl)s1)N1CCCC(N2CCNC2=O)C1` (stereo not given) stands 30%; under `COc1ccc(C)cc1CN(CC(N)=O)C(C)C`, -4.63%; under `COc1ccc(C)cc1CN(C)CC(N)=O`, -33.4%. To `CNCC(=O)N1CCCC1c1n[nH]cc1-c1ccccc1F` (stereo not given) belongs -16%; to `CC(=O)c1ccc(NC(=O)C(C)Cn2cc(Br)cn2)cc1` (stereo not given), -37.6%; to `CCOCc1ccc(CNc2cncc(-n3cccn3)n2)cc1`, 80.6%. To `COc1ccc(OC)c(C(C)NC(=O)c2nn(C)c(C)c2Br)c1` (stereo not given) belongs -1.84%; to `O=C(c1cc(C2CC2)nc2onc(-c3ccccc3)c12)N1CCOCC1`, 51.7%; to `CC(C)c1nn(C)c(N(C)C)c1CNC1CCCOc2ccccc21` (stereo not given), 35.4%. Turning to `CCOCCCNC(=O)c1cn(CC)nc1C`, the INHIBITION amounted to 11.8%. To `Cc1ccc(NC(=O)N2CCCC(O)C2)c(Br)c1` (stereo not given) belongs -86.5%. Under `c1nc2c(c(NC3CCc4ncnn4C3)n1)CCC2` (stereo not given) stands 76.7%; under `C=Cn1ncc(CN2C[C@@H]3C[C@@H](O)CN3C[C@H]2Cc2ccccc2)c1C`, 13%. Under `CCC(C(=O)Nc1ccc(-c2nc(C)n[nH]2)cc1)N1CCCC1=O` (stereo not given) stands 59.1%; under `COc1ccccc1C1(NCc2c(C)nc3c(C)cccn23)CCCC1`, 49%; under `CCN1CCN(Cc2nc(Cc3ccccc3)n[nH]2)CC1`, -7.17%. For `CC(C(=O)N1CCN(c2ccc(F)cc2)CC1)n1cc(Br)cn1` (stereo not given), the INHIBITION came to 6.83%. Under `CN(C)c1cc(C2CCCN(Cc3cnn(C)c3)C2)ccn1` (stereo not given) stands 3.85%; under `CCn1cc(CN2CCCN(C(=O)c3ccc(C)o3)CC2)cn1`, 31.3%; under `Cc1nc(O)cc(C2CCCN2CCO)n1` (stereo not given), 13.5%.

As for `COc1ccc(CN2C[C@@H]3COC[C@]3(CN(C)C)C2)cc1`, the INHIBITION is listed as 20.5%. To `CC(C)CCn1nc(CNc2ccc(Br)cc2)nc1O` belongs 44.9%; to `CCCC(=O)N(CCCN1CCOCC1)c1nc2c(C)ccc(Cl)c2s1`, 42.7%. With `Cc1nc(C)c(CNC(=O)N2CCN(c3ccc(Cl)cn3)CC2)s1`, the INHIBITION is given as 95.4%. To `Cc1ccoc1C1=NNC(=CN2CCn3c(nnc3C(C)C)C2)O1` belongs 15.3%; to `COCC1CCN(C(=O)c2cc(O)nc(CC(C)C)c2)CC1`, 51.1%.
